# Screening data (PubChem)
# JMJD2A Tudor: blocks the human JMJD2A Tudor domain; O75164; AlphaScreen JMJD2A-Tudor / H3K4me3 peptide binding; Potency, µM (doses to about 114 µM), without a hit: at the highest dose activity change, negative = inhibition, actives largely listed as inhibitors; 390,000 compounds, 4.4% hits; AID 504339; note: % is set by controls: 0 for no effect and ±100 for the full control effect; nearly all actives have a fitted effect of over 50% in size
# Target sequence (O75164 whole entry, looked up, the tested form may be a part): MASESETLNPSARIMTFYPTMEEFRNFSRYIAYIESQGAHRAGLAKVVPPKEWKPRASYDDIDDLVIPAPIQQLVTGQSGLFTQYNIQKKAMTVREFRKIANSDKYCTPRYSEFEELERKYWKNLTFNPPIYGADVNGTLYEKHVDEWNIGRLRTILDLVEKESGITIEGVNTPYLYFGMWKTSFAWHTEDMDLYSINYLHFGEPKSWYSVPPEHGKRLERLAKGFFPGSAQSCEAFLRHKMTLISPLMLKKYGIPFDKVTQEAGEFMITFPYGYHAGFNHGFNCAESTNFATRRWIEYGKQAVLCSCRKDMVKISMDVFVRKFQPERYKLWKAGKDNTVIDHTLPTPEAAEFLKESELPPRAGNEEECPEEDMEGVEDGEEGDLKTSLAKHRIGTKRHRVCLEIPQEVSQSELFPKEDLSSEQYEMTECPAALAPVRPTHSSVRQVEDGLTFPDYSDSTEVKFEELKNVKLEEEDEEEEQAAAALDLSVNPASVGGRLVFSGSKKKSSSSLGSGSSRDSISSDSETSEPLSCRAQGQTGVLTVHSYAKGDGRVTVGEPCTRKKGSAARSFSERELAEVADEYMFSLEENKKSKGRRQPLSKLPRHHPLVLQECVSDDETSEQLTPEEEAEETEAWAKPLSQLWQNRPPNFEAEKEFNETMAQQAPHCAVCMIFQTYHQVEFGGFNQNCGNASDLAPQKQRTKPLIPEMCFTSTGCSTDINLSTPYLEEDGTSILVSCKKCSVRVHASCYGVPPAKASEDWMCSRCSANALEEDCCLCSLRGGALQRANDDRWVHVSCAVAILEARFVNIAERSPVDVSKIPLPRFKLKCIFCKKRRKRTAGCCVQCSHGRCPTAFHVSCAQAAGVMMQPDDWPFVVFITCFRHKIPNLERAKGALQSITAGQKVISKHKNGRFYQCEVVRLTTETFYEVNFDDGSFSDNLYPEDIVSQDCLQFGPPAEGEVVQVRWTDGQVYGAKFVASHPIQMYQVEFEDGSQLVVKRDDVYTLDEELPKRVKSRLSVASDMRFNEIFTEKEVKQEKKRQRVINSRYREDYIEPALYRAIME
# BAZ2B inh: inhibitors of human BAZ2B bromodomain | Q9UIF8 | AlphaScreen BAZ2B-H3K14Ac peptide displacement | Potency, µM (top dose mostly 114 µM), for the others: top-dose activity change, negative = inhibition, usual class: inhibitors | 360,000 compounds, 4.4% hits | AID 504333; note: % is set by controls: 0 for no effect and ±100 for the full control effect; nearly all actives have a fitted effect of over 60% in size
#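 AlphaScreen displacement of biotin-H3(5-23)K14Ac peptide (50 nM final) from BAZ2B (50 nM final) in PBS pH 7.4, 0.01% Tween-20; complex preformed 30 min RT, then compounds (top 110 uM) 30 min RT, beads 20 min dark.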
# G9a block: blocks human histone lysine methyltransferase G9a. Q96KQ7. G9a H3K9 monomethylation, AlphaScreen, 2 h. Potency, µM (doses to about 102 µM), without a hit: top-dose activity, negative = inhibition, usual class: inhibitors. 350,000 compounds, 8.8% hits. AID 504332; note: % is set by controls: 0 for no effect and ±100 for the full control effect; nearly all actives have a fitted effect of over 75% in size
#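 Compounds were preincubated with 20 nM G9a for 15 min, after which biotinylated H3K9 peptide (500 nM) and SAM (20 uM) started a 2 h room-temperature reaction. Monomethylated product was quantified by antibody-based AlphaScreen chemiluminescence.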
# HP1b chromo inh: inhibitors of HP1-beta chromodomain binding to methylated histone tails | P83916 | AlphaScreen HP1-beta / biotin-H3K9me3 peptide binding | Potency, µM (doses to about 114 µM), for inactives: at the highest dose activity change, negative = inhibition, hits mostly inhibitors | 390,000 compounds, 0.56% hits | AID 540317; note: nearly all actives have a fitted effect of over 70% in size
#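 AlphaScreen: HP1-beta (50 nM) preformed 30 min with biotin-H3(1-18)K9me3 peptide (50 nM) in PBS pH 7.4, 0.01% Tween-20. Compound added for 30 min at RT, then streptavidin donor/nickel chelate acceptor beads (10 ug/mL) for 30 min.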
# PLK1 PBD block: PLK1 (human) polo-box domain binding inhibition. P53350. Plk1 PBD binding of FITC phosphopeptide, fluorescence polarization. Potency, µM, inactives show max response, negative = inhibition, usual class: inhibitors. 360,000 compounds, 2.8% hits; note: series mostly up to about 57 µM; % is set by controls: 0 for no effect and ±100 for the full control effect; nearly all actives have a fitted effect of over 65% in size
# 12-LOX inh: blocks human arachidonate 12S-lipoxygenase | P18054 | purified 12hLO, xylenol orange hydroperoxide absorbance | Potency, µM (titrated, usually from 108 µM), for the others: at the highest dose activity change, negative = inhibition, hits mostly inhibitors | 580,000 compounds, 1.1% hits; note: % is set by controls: 0 for no effect and ±100 for the full control effect
#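 Hydroperoxide product was detected by ferrous iron/xylenol orange as the 573 to 405 nm absorbance ratio. Arachidonic acid at 40 uM (final) was turned over for 30 min at room temperature by 150 nM human 12hLO, pH 7.0 Hepes buffer, after 15 min compound preincubation.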
# Starred values were filed as active, the others as inactive; ? = inconclusive; · = no result shown; ! = repeats disagree; [ ] = dose if it differs, or a comment. Sampled rows, rich in hits. Any-hit rate of the full collection: about 9%. Calls come from the whole dose curve; as a rule, active = well fitted curve in the direction sought with a large enough effect; inconclusive = small, poorly fitted or top-dose-only effect, or another doubt; inactive = no such curve, though single readings can be large; an effect the other way counts as inactive or inconclusive. Potency is the fitted concentration of half-maximal effect.
SMILES,JMJD2A Tudor,BAZ2B inh,G9a block,HP1b chromo inh,PLK1 PBD block,12-LOX inh
Cc1c(N=Cc2c(O)n(CCc3ccccc3)c(=O)[nH]c2=O)c(=O)n(-c2ccccc2)n1C,-21.9%,6.0%,-18.2%[59 µM],13.3%,-2.7%,-8.1%
Cc1ccc(N/N=C/C=C/c2ccco2)cc1,50.1µM*,·,·,?,-19.6%,?
CCCOc1ccc(C(=O)NC(=S)N2C[C@H]3C[C@H](C2)c2cccc(=O)n2C3)cc1,?,-10.2%,11.2µM*,-15.0%,26.7µM*,-21.7%
O=C1NC(=O)N(Cc2ccccc2)C(=O)C1Cc1ccccc1 (stereo unspecified),-16.0%,·,·,33.2%,-9.5%,?
CCOc1ccc(-n2c(O)c(N=Nc3c(C)n(C)n(-c4ccccc4)c3=O)c(=O)[nH]c2=O)cc1,25.1µM*,14.1µM*,-42.2%,30.5%,-2.8%,39.3%
C=CCn1c(O)c(N=Nc2c(C)n(C)n(-c3ccccc3)c2=O)c(=O)[nH]c1=S,25.1µM*,7.08µM*,0.794µM*,9.8%,-4.4%,?
CC(C)(C)c1nc(N2CCN(C(=O)c3ccco3)CC2)c2nnn(Cc3ccccc3Cl)c2n1,-29.2%,?,?,-3.4%,2.3%,1.5%
O=C(NC(=S)N1C[C@H]2C[C@H](C1)c1cccc(=O)n1C2)c1ccc(Cl)cc1Cl,-24.5%,-2.6%,39.8µM*,-3.8%,-21.3%,-26.4%
O=C1NC(=O)N(Cc2ccccc2)C(=O)/C1=C/C=C/c1ccco1,-30.0%,35.5µM*,·,-0.1%,121.7%,?
O=S(=O)(c1cc(Cl)cc(Cl)c1)N1Cc2cc(N3CCOCC3)ccc2-n2nncc2C1,·,·,·,·,-13.0%,2.8%
COC(=O)C1=C(c2ccc(Cl)c(C(F)(F)F)c2)C[C@@H]2CC[C@H]1N2C(=O)NCc1ccc2c(c1)OCO2,-33.6%,9.3%,13.6%[0.501 µM],52.3%,-12.1%,-0.4%
S=C(Nc1ccc(Cl)cc1)N1CCOCC1,-5.5%,·,·,45.5%,-13.2%,-2.1%
c1ccc(CN2CCNCC2)nc1,44.7µM*,70.8µM*,35.5µM*,9.8%,-16.6%,-12.9%
COc1cc(CN2CCCC(C(=O)c3sccc3C)C2)cc(Cl)c1O (stereo unspecified),-26.3%,?,·,?,-12.5%,?
COc1ccc(C(=O)C2CCCN(Cc3ccon3)C2)cc1OC (stereo unspecified),-1.4%,1.5%,-1.0%,24.2%,-14.8%,-12.3%
COc1ccccc1CNC(=O)[C@H]1CN2CCC1C[C@@H]2Cn1cc(CSc2ccccc2)nn1 (stereo partly specified),·,·,·,·,·,-1.7%
CCC1(CC)C(=O)NC(=NCCc2c[nH]c3ccccc23)NC1=O,-14.8%,-32.3%,-19.6%,9.8%,-1.5%,-2.3%
CC1CN=C(NCCc2ccccc2)S1 (stereo unspecified),3.4%,2.8%,12.7%,18.8%,2.2%,-2.1%
CCCCC(=O)c1c(O)c2ccccc2oc1=O,?,-11.5%,44.7µM*,18.7%,-6.7%,?
COc1ccc(NC(=O)N2C[C@@H]3C[C@@H](C2)c2cccc(=O)n2C3)c(OC)c1,-8.2%,-1.2%,3.55µM*,35.1%,0.5%,13.0%
COc1cccc(NC(=O)[C@@H](NC(=O)N2C[C@H]3C[C@@H](C2)c2cccc(=O)n2C3)C(C)C)c1,-7.5%,25.3%,·,46.9%,-4.3%,-9.5%
CCn1cc(C(=O)O)c(=O)c2cc(F)c(N3CCNCC3)cc21,·,-8.1%,8.91µM*!,·,·,?
COP(=S)(OC)Oc1ccc(S(=O)(=O)N(C)C)cc1,·,·,10µM*,·,·,11.2µM*!
O=C1CC2(CCCC2)CC(=O)N1CCCCN1CCN(c2ncccn2)CC1,-2.9%,-1.9%,12.6µM*!,39.6%,-3.9%,-12.1%
O=S(=O)(O)c1cc(O)ccc1O,79.4µM*,3.0%,10µM*,?,-0.5%,4.4%
SMILES,JMJD2A Tudor,BAZ2B inh,G9a block,HP1b chromo inh,PLK1 PBD block,12-LOX inh
S=C(c1ccc(Cl)cc1)N1CCOCC1,-21.2%,-2.3%,11.2µM*,-31.5%,28.2µM*,?
O=C1NC(=O)N(Cc2ccccc2)C(=O)/C1=C/c1cnn(-c2ccccc2)c1,·,?,5.62µM*,·,·,·
CC(C)(C)NC(=O)C1CC2CCCCC2CN1 (stereo unspecified),-3.3%,?,6.8%,12.4%[57 µM],-15.4%,5.6%
O=C1CC2CCN(Cc3ccccn3)CC2CCN1 (stereo unspecified),·,·,·,·,·,2.5%[12.5 µM]
CC(C)NC(=O)N1CCC2(CCNCC2)CC1,·,·,5.5%[12.7 µM],·,·,-2.7%[57.4 µM]
O=C(Nc1cccc(Cl)c1)N1C[C@H]2C[C@@H](C1)c1cccc(=O)n1C2,-3.4%,4.7%,2.8%[12.7 µM],41.5%,0.5%,-13.6%
O=c1cccc2n1CC1CC2CN(Cc2c(F)cccc2Cl)C1 (stereo unspecified),56.2µM*,?,44.7µM*,13.4%,-2.2%,?
Cc1ccc2nc(C)n(-c3ccc(F)cc3)c(=O)c2c1,-8.3%[11.4 µM],-4.2%,2.4%,-1.7%,21.2µM*,11.5%
COc1ccc(C(=O)NC(=S)N2C[C@H]3C[C@H](C2)c2cccc(=O)n2C3)cc1OC,-35.4%,-9.0%,44.7µM*,38.2%,-9.7%,?
O=c1oc2ccccc2c(O)c1Cc1c(O)c2ccccc2oc1=O,·,·,25.0%[21.5 µM],·,·,·
CC12CCC3C(CCC4C/C(=N/O)CCC43C)C1CCC2O (stereo unspecified),-0.3%,21.3%,24.3%[59 µM],21.5%,-7.0%,12.5%
O=C1CC(=O)N(Cc2ccccc2)C(=O)N1,-2.1%,·,·,43.6%,-7.0%,?
Cc1nn(CC(C)C)c(Cl)c1C(=O)NC1CCCC1,·,·,·,·,-5.5%,-1.7%
COc1ccc(CCNCC2CCCO2)cc1 (stereo unspecified),28.2µM*,?,·,?,-12.5%,0.0%
N#CCCNc1ccccc1,·,·,·,·,·,-8.0%
CCc1ccc(CNCCc2ccc(OC)cc2)cc1,·,·,·,·,·,2.51µM*
COc1ccc(CCNCc2ccc(Cl)cc2)cc1,·,·,·,·,·,14.1µM*
CCOC(=O)CNC(=S)N1CC2C[C@@H](C1)Cn1c2cccc1=O,1.4%,0.9%,-1.3%,27.3%,2.2%,3.8%
CC(C)c1ccc(N2C(=O)NC(=O)/C(=C\C=C\c3ccco3)C2=O)cc1,?,-27.1%,?,1.3%,?,10µM*
NC(=S)c1cn(C2OC(CO)C(O)C2O)c2ncnc(N)c12 (stereo unspecified),-12.1%,-19.0%,10µM*,-9.3%,26.7µM*,-12.2%
COc1cc(C(=O)N2C[C@H]3C[C@@H](C2)c2cccc(=O)n2C3)cc(OC)c1OC,-15.0%,-7.7%,0.5%[12.7 µM],14.7%,7.0%,3.9%
COc1ccccc1N1C(=O)NC(=O)/C(=C\c2cnn(-c3ccccc3)c2)C1=O,?,-25.8%,8.91µM*,60.5%,3.36µM*,?
Cc1c(N=Nc2c(O)[nH]c(=S)[nH]c2=O)c(=O)n(-c2ccccc2)n1C,12.6µM*,4.47µM*,2µM*,26.6%,-18.0%,-15.0%
